# Results: PubChem BioAssay
# “And” between values parts separate entries of the source, which are not always exact repeats. Equal entries are not always repeated. Records with an inconclusive call do not appear. For some assays here: Entries with a potency or affinity are not part of this list. The source made the active and inactive calls.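 The calls were made as follows, unless noted: active = compounds killing one labelled cell type while sparing the other, by normalised counts and ratio limits, not self-fluorescent; inactive = the rest.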 Bridge positions count the residues as written; N and C are the ends. Square brackets hold non-standard residues; d marks the D form. Peptide text beside a SMILES is read from it. * marks the point of attachment. Octanoyl(6-Me) = CCC(C)CCCCC(=O)*; Dab = NCC[CH](N)C(=O)O
# Legend:
# [1] = blockers of polyQ-driven CASP3 activation – cell-based (AID 1583); conditions: polyglutamine-induced caspase-3 activation, cell assay; stronger effect = higher value;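 tested at 10 µM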
# [2] = yeast 75Q aggregation reduction – 75Q-TubU reporter (AID 1593); conditions: Yeast 75Q polyglutamine aggregation reporter
# [3] = restoration of touch response, mutant HTT neurons – whole organism, C. elegans mechanosensory neurons, N-terminal huntingtin (AID 1599); conditions: C. elegans polyQ-huntingtin mechanosensory neurons, stronger effect = higher value
# [4] = blockers of cytochrome c efflux from mitochondria – biochemical, purified mitochondria (AID 1603); conditions: stronger effect = lower value;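 also: mouse liver mitochondria challenged with calcium chloride; signal normalized to the plate average as 100%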
# [5] = polyglutamine aggregate formation blockers (AID 1604); conditions: polyglutamine-induced protein aggregation inhibition assay; stronger effect = higher value; tested at 2.5 µM
# [6] = glutamate transport activators, MN-1 cells, MN-1 cell line (AID 1612); conditions: MN-1 motor neuron cells, stronger effect = higher value;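 also: tested at 1 µM final; 0% = mean of DMSO vehicle wells on each plate; positive means more glutamate uptake than control and negative means less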
# [7] = GFP-Q80 aggregate reduction, neuronal-like cells, cell-based, NGF-treated PC12, GFPQ80 (AID 1614); conditions: PC12 NGF-treated GFP-polyQ80 inclusion reduction;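 also: lower means fewer inclusions and 0 means no inclusions at all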
# [8] = 75Q-TubH aggregate inhibition, S. cerevisiae, yeast (AID 1616); conditions: S. cerevisiae 75Q-TubH polyglutamine aggregation suppression; stronger effect = higher value
# [9] = P. berghei load reduction in hepatocytes – cell-based, HepG2, luciferase luminescence, HepG2 viability, primary screen (AID 624349; in the data active = parasite load remaining mostly below about 12%, no sharp cut-off; inactive = mostly above about 10%;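 also: 100% = mean of DMSO negative control wells on the same plate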); conditions: P. berghei liver stage in HepG2, luciferase luminescence, concentration not given here; parasite load remaining: stronger effect = lower value; viability: measured here: HepG2 viability without parasites
# [10] = target: 6-phosphogluconate dehydrogenase, decarboxylating (Homo sapiens) (UniProt P52209); assay: inhibition of human phosphogluconate dehydrogenase – biochemical, recombinant enzyme, NADPH absorbance, primary screen (AID 1159550;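 active = at least 20% inhibition of 6-phosphogluconate dehydrogenase activity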); conditions: recombinant 6PGD, NADPH absorbance 341 nm; at 10 µM; stronger effect = higher value
# [11] = EMT-state selective cytotoxicity in co-culture – imaging, PC-3E GFP, TEM4-18 mCherry, primary screen (AID 1345086); conditions: PC-3E GFP / TEM4-18 mCherry co-culture, imaging cell counts, at 1 µM; for red/green cell ratio (normalised): actives lie on both sides, counts scaled to control wells, 1 = unselective;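 as to all read-outs here: cells exposed to compound for 72 h before imaging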;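 as to red/green cell ratio (normalised): normalised mesenchymal count divided by normalised epithelial count so high means epithelial killing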
# [12] = target: NAD(+) hydrolase SARM1 (Homo sapiens) (UniProt Q6SZW1); assay: blocking NAD cleavage by SARM1 SAM-TIR – cell lysate, NAD-Glo luminescence (AID 1508614;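 active = compound whose remaining NAD level is above about 45 nM, limit read from the data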;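 also: higher remaining NAD means stronger inhibition of SARM1 NADase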); conditions: SAM-TIR HEK293T lysate NADase, at 1 µM, stronger effect = higher value
# [13] = target: Mitogen-activated protein kinase 7 (Homo sapiens) (UniProt Q13164); assay: Gal4-ERK5 driven luciferase induction – cell-based, HTS, primary screen (AID 1508626;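 active = luciferase signal above three times the same-plate solvent-only control wells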;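 also: luciferase driven by Gal4-ERK5 fusion binding five Gal4 sites before minimal TATA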); conditions: HeLa Gal4-ERK5 transactivation, 18 h, at 5 µM, stronger effect = higher value
# [14] = viability loss with induced miR-34 in A549 – imaging, A549 dox-inducible miR-34, nuclei and caspase counts, primary screen (AID 1347080;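 active = compounds whose cell count with miR-34 switched on is under 0.7 times the count with it off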); conditions: A549 miR-34 inducible, Hoechst nuclei count, 48 h
# [15] = compounds altering viability of human ES cells (AID 493140; call rule not given here;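 also: cells exposed to compounds for four days before counting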); conditions: human embryonic stem cell survival screen; stronger effect = higher value
# [16] = target: ATP-dependent translocase ABCB1 (Homo sapiens) (UniProt P08183); assay: P-glycoprotein substrate transport blockade – cell-based (AID 377; in the data active = fluorescence slope change above about 50%); conditions: MDR1-expressing cells, fluorescent substrate accumulation slope; stronger effect = higher value; concentration not given here
# [17] = MELAS cybrid and Rieske KO viability enhancers – cell-based, MELAS cybrids, Rieske KO mouse fibroblasts, CellTiter-Glo, primary screen (AID 1508586;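 active = mean z-score across replicates of 1.96 or higher in either the MELAS or the Rieske mutant cell line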;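 also: z relative to plate mean and SD of compound and empty wells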); conditions: low glucose
# [18] = galactose survival enhancers in mitochondrial complex I cybrids – cell-based, galactose medium, ATP luminescence, primary screen (AID 1645843;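 active = z-score of at least 1.8 in each of two replicates, scored against plate mean and spread of sample wells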;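 also: positive z means more ATP and so rescue of galactose-driven cybrid death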); conditions: complex I mutant cybrid cells, 72 h, stronger effect = higher value
# [19] = measured here: epithelial PC-3E GFP cell survival
# [20] = measured here: mesenchymal TEM4-18 mCherry cell survival
# [21] = stronger effect = lower value, cell number ratio, induced over uninduced
# [22] = measured here: relative caspase fold change +Dox/-Dox
# [23] = measured here: total cells with miR-34 induction, stronger effect = lower value
# [24] = measured here: total cells without miR-34 induction
# Chain of Mitogen-activated protein kinase 7 (Homo sapiens) (Q13164 whole entry, looked up, the tested form may be a part): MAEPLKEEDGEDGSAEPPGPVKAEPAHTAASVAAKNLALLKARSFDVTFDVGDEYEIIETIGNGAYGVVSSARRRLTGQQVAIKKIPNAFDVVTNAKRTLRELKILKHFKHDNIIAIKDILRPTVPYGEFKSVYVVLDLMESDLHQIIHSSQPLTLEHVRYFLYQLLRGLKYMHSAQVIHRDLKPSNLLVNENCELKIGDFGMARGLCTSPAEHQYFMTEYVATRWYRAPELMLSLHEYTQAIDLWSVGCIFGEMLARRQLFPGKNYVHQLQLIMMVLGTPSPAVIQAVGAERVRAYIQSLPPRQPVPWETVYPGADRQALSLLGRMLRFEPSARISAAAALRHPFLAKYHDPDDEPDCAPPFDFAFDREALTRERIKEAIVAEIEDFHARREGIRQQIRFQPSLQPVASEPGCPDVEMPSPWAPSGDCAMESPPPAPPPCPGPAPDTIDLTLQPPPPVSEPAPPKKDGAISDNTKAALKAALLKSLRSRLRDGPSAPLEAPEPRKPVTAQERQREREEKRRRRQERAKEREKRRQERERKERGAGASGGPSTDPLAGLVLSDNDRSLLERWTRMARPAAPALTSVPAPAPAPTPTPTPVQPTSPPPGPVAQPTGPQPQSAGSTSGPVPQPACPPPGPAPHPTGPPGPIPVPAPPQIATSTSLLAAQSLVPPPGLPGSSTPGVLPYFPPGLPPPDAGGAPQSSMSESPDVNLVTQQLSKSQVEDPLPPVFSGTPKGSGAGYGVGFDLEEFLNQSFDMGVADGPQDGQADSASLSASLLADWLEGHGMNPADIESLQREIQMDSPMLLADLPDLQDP
# Chain of 6-phosphogluconate dehydrogenase, decarboxylating (Homo sapiens) (P52209 whole entry, looked up): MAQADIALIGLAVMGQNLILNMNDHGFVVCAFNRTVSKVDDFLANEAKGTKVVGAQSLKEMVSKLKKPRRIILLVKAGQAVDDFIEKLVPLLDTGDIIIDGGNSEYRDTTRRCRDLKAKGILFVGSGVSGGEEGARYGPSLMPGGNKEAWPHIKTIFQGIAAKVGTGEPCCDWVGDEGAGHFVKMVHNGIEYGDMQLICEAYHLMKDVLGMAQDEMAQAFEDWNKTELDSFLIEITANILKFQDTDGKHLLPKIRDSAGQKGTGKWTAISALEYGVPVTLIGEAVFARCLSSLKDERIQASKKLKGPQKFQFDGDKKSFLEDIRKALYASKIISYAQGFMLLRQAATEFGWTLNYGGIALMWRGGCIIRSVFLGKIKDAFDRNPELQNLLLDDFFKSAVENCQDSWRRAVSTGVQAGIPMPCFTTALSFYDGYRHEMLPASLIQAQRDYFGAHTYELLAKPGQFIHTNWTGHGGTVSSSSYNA
# Chain of NAD(+) hydrolase SARM1 (Homo sapiens) (Q6SZW1 whole entry, looked up, the tested form may be a part): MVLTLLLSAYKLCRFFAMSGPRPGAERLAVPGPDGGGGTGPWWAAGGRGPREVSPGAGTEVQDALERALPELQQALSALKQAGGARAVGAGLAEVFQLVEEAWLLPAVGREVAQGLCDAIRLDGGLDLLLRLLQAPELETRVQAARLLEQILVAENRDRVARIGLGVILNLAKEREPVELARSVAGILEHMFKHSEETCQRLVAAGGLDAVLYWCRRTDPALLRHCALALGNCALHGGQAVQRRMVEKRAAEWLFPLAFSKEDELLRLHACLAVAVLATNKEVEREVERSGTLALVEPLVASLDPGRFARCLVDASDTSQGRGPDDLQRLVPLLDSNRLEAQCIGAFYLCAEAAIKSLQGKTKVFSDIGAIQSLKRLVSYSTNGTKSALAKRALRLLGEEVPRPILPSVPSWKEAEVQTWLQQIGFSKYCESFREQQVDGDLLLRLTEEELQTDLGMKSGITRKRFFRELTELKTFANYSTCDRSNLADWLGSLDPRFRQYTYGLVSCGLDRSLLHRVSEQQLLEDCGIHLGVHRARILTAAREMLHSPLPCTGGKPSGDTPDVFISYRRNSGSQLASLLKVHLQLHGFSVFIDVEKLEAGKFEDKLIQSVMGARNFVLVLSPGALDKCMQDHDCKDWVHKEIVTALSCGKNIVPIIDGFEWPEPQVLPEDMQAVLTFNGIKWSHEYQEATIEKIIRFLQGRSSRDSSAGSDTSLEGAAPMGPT
# Chain of ATP-dependent translocase ABCB1 (Homo sapiens) (P08183 whole entry, looked up): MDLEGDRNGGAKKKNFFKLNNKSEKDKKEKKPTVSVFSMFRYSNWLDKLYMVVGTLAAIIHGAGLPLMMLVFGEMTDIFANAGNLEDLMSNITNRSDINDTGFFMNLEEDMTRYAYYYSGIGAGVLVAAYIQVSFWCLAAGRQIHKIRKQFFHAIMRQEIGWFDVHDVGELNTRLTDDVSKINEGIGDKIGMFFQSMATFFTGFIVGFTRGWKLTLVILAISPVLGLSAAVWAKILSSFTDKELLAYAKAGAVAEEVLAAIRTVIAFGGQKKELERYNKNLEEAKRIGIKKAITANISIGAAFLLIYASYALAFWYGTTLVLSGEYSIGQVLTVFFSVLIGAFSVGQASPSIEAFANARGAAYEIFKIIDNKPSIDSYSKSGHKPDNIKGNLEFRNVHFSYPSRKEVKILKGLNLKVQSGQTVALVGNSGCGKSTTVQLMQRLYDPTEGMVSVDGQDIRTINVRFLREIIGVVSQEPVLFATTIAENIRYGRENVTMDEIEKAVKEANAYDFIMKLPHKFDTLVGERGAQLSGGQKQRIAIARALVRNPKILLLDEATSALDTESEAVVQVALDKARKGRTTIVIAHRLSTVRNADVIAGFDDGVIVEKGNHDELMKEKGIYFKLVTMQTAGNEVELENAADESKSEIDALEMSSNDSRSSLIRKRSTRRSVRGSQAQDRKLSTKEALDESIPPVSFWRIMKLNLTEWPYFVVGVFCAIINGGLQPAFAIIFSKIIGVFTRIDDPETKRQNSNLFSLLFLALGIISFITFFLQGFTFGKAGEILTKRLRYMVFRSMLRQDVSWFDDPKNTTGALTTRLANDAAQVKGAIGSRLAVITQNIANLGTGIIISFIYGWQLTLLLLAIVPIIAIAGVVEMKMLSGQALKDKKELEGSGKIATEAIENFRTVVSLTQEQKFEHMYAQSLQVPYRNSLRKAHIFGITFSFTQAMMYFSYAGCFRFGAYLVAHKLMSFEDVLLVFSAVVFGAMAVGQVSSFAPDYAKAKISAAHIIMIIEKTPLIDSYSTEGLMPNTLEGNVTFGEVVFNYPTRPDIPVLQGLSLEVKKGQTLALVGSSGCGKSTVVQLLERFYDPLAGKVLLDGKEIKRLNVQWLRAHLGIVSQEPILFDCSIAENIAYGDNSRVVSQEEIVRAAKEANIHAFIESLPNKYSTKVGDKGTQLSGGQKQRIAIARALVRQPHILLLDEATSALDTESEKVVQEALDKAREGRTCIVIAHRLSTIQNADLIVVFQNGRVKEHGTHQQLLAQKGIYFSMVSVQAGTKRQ
smiles,measurement,setting,value
N[C@H](Cc1ccccc1)C(=O)O,inhibition,[1],15.8%
same,score,[2],1.59
same,rescue above control,[3],-4.58
same,cytochrome c release ratio,[4],0.85
same,inhibition of aggregation,[5],56.8%
same,glutamate uptake change,[6],4.25%
same,inclusion score,[7],2
same,aggregation suppression score,[8],1.21
same,parasite load remaining,[9],140% (inactive)
same,viability,[9],87.2%
same,inhibition,[10],6.57% (inactive)
same,red/green cell ratio (normalised),[11],1.1 (inactive)
same,normalised cell number,[11]; [19],0.82
same,normalised cell number,[11]; [20],0.9
same,remaining NAD,[12],98 nM (active)
same,luciferase signal,[13],56 AU (inactive)
CCC(C)CCCCC(=O)NC(CCN)C(=O)NC(C(=O)NC(CCN)C(=O)NC1CCNC(=O)C(C(C)O)NC(=O)C(CCN)NC(=O)C(CCN)NC(=O)C(CC(C)C)NC(=O)C(Cc2ccccc2)NC(=O)C(CCN)NC1=O)C(C)O (stereo not drawn) ({Octanoyl(6-Me)}-[Dab]T[Dab][Dab][Dab]FL[Dab][Dab]T; lactam 4-C; configuration not given here),inhibition,[1],15%
same,score,[2],0.73
same,rescue above control,[3],0
same,cytochrome c release ratio,[4],7.61
same,inhibition of aggregation,[5],70.5%
same,glutamate uptake change,[6],-11.7%
same,inclusion score,[7],2
same,aggregation suppression score,[8],0.739
same,parasite load remaining,[9],82.5% (inactive) and 41.4% (inactive)
same,viability,[9],77.7% and 91.4%
same,inhibition,[10],11% (inactive)
same,red/green cell ratio (normalised),[11],1.23 (inactive)
same,normalised cell number,[11]; [19],0.93
same,normalised cell number,[11]; [20],1.14
same,fold change,[14]; [21],0.886 (inactive)
same,fold change,[14]; [22],2.98
same,cell count,[14]; [23],11700
same,cell count,[14]; [24],13200
same,remaining NAD,[12],10 nM (inactive)
COc1cc2cc3c4cc(OC)c(OC)cc4cc[n+]3c(C)c2cc1OC,survival,[15],0.333 (inactive)
same,parasite load remaining,[9],91.2% (inactive) and 45.3% (inactive) and 68.5% (inactive)
same,viability,[9],98.6% and 66.5% and 73.3%
same,inhibition,[10],13.7% (inactive)
same,red/green cell ratio (normalised),[11],0.8 (inactive)
same,normalised cell number,[11]; [19],1
same,normalised cell number,[11]; [20],0.8
same,fold change,[14]; [21],0.879 (inactive)
same,fold change,[14]; [22],1.23
same,cell count,[14]; [23],8980
same,cell count,[14]; [24],10200
same,luciferase signal,[13],72 AU (inactive)
C[n+]1c2cc(N)ccc2cc2ccc(N)cc21,score,[2],0.44
same,rescue above control,[3],0
same,cytochrome c release ratio,[4],0.97
same,inhibition of aggregation,[5],91.3%
same,glutamate uptake change,[6],14.1%
same,aggregation suppression score,[8],0.101
same,parasite load remaining,[9],25.5% (inactive) and -0.145% (inactive)
same,viability,[9],41.9% and 34.3%
same,inhibition,[10],-0.987% (inactive)
same,red/green cell ratio (normalised),[11],0.5 (active)
same,normalised cell number,[11]; [19],0.8
same,normalised cell number,[11]; [20],0.4
same,fold change,[14]; [21],1.05 (inactive)
same,fold change,[14]; [22],0.642
same,cell count,[14]; [23],1590
same,cell count,[14]; [24],1510
same,remaining NAD,[12],10 nM (inactive)
same,luciferase signal,[13],24 AU (inactive)
CC(C)c1nc(N(C)S(C)(=O)=O)nc(-c2ccc(F)cc2)c1/C=C/[C@@H](O)C[C@@H](O)CC(=O)O,parasite load remaining,[9],73.5% (inactive) and 60.1% (inactive)
same,viability,[9],86.4% and 101%
same,inhibition,[10],1.44% (inactive)
same,red/green cell ratio (normalised),[11],0.94 (inactive)
same,normalised cell number,[11]; [19],1.08
same,normalised cell number,[11]; [20],1.02
same,fold change,[14]; [21],0.858 (inactive)
same,fold change,[14]; [22],2.33
same,cell count,[14]; [23],12000
same,cell count,[14]; [24],13900
same,remaining NAD,[12],10 nM (inactive)
same,luciferase signal,[13],48 AU (inactive)
CCCCN1CCCCC1C(=O)Nc1c(C)cccc1C (stereo not drawn),fluorescence slope change,[16],-6% (inactive)
same,inhibition,[1],17%
same,score,[2],1.42
same,rescue above control,[3],-7.52
same,cytochrome c release ratio,[4],0.81
same,inhibition of aggregation,[5],-27.4%
same,glutamate uptake change,[6],1.83%
same,inclusion score,[7],2
same,aggregation suppression score,[8],1.3
same,survival,[15],10.1 (inactive)
same,inhibition,[10],3.83% (inactive)
same,red/green cell ratio (normalised),[11],1.17 (inactive)
same,normalised cell number,[11]; [19],1.13
same,normalised cell number,[11]; [20],1.33
same,z-score,"[17]; MELAS cybrid survival, CellTiter-Glo 48 h, stronger effect = higher value",-0.429 (inactive) and 0.622 (inactive) and -0.162 (inactive)
same,z-score,"[17]; Rieske KO mouse fibroblast survival, CellTiter-Glo 72 h",-0.124 and 0.613 and -0.528
same,remaining NAD,[12],10 nM (inactive)
same,luciferase signal,[13],68 AU (inactive)
same,z-score,[18],0.545 (inactive)
CC[C@H]1OC(=O)C[C@@H](O)[C@H](C)[C@@H](O[C@@H]2O[C@H](C)[C@@H](O[C@H]3C[C@@](C)(O)[C@@H](O)[C@H](C)O3)[C@H](N(C)C)[C@H]2O)[C@@H](CC=O)C[C@@H](C)C(=O)/C=C/C(C)=C/[C@@H]1CO[C@@H]1O[C@H](C)[C@@H](O)[C@@H](OC)[C@H]1OC,parasite load remaining,[9],131% (inactive) and 58.3% (inactive)
same,viability,[9],85.6% and 145%
same,inhibition,[10],1.55% (inactive)
same,red/green cell ratio (normalised),[11],1.03 (inactive)
same,normalised cell number,[11]; [19],1.05
same,normalised cell number,[11]; [20],1.08
same,fold change,[14]; [21],0.905 (inactive)
same,fold change,[14]; [22],5.16
same,cell count,[14]; [23],12000
same,cell count,[14]; [24],13200
same,remaining NAD,[12],10 nM (inactive)
same,luciferase signal,[13],16 AU (inactive)
CC(C)c1c(O)c(-c2cc3c(c(C(C)C)c2O)CCC2C(C)(C)CCC[C@]32C)cc2c1CCC1C(C)(C)CCC[C@]21C (stereo partly drawn),inhibition,[10],-2.25% (inactive)
same,red/green cell ratio (normalised),[11],1 (inactive)
same,normalised cell number,[11]; [19],1.03
same,normalised cell number,[11]; [20],1.03
same,luciferase signal,[13],40 AU (inactive)
CC(C)=CCOc1cc2oc(=O)ccc2cc1O,inhibition,[10],1.28% (inactive)
same,red/green cell ratio (normalised),[11],1.03 (inactive)
same,normalised cell number,[11]; [19],1.12
same,normalised cell number,[11]; [20],1.16
same,luciferase signal,[13],36 AU (inactive)
CC(=O)OC1CCC23CC1(C)CCC2C(C)(C)CC3OC(C)=O (stereo not drawn),inhibition,[10],-1.38% (inactive)
same,red/green cell ratio (normalised),[11],1.04 (inactive)
same,normalised cell number,[11]; [19],1.07
same,normalised cell number,[11]; [20],1.11
same,luciferase signal,[13],80 AU (inactive)
Oc1cc(O)c2c(c1)O[C@H](c1cc(O)c(O)c(O)c1)[C@H](O)C2,inhibition,[10],-13.7% (inactive)
same,red/green cell ratio (normalised),[11],1.12 (inactive)
same,normalised cell number,[11]; [19],0.76
same,normalised cell number,[11]; [20],0.85
same,luciferase signal,[13],172 AU (inactive)
CC1=C2C(O)C(=O)OC3CC4C(C)(C)C(=O)C=C[C@]4(C)C(CC1)[C@]23C (stereo partly drawn),inhibition,[10],-6.52% (inactive)
same,red/green cell ratio (normalised),[11],1.05 (inactive)
same,normalised cell number,[11]; [19],0.98
same,normalised cell number,[11]; [20],1.02
same,luciferase signal,[13],144 AU (active)
COc1ccc2c(c1)OC1(O)COc3cc(OC)c(OC)cc3C1=C2 (stereo not drawn),inhibition,[10],-7.74% (inactive)
same,red/green cell ratio (normalised),[11],1.07 (inactive)
same,normalised cell number,[11]; [19],1.01
same,normalised cell number,[11]; [20],1.09
same,luciferase signal,[13],108 AU (inactive)
COc1c2ccoc2c(OC)c2oc(=O)ccc12,inhibition,[10],6.1% (inactive)
same,red/green cell ratio (normalised),[11],1.06 (inactive)
same,normalised cell number,[11]; [19],1.03
same,normalised cell number,[11]; [20],1.09
same,luciferase signal,[13],432 AU (active)
